This is a sample that favours compounds with a hit; in the whole collection about 8.6% have one here.
Marburg entry – qHTS for Inhibitors of binding or entry into cells for Marburg Virus. Marburg virus pseudotype entry/binding inhibition, cell-based. Potency, µM (series often up to 49.2 µM), actives largely listed as inhibitors. actives 6.5% (n = 18,000). AID 720532, 2013
LASV entry inh – qHTS for Inhibitors of binding or entry into cells for Lassa Virus. Lassa virus pseudotyped entry inhibition, cell-based qHTS. Potency, µM (series often up to 49.2 µM), actives largely listed as inhibitors. actives 4.1% (n = 18,000). AID 720533, 2013
Large screens that a line does not name were inactive; ! = not confirmed by another sample. Calls come from the whole dose curve; tested in HEK293 cells.

C[C@@]12CC3CC(N)(C1)C[C@@](C)(C3)C2	Marburg entry inconclusive
c1ccc(C2NCCc3c2[nH]c2ccccc32)cc1 (centres undefined)	none
CCC(C)CN1C(=O)NC(CCc2ccccc2)C(C(C)=O)=C1C (centres undefined)	Marburg entry inconclusive
O=C1[C@H]2[C@@H]3[C@@H](O)[C@H](O)CC(=NOCc4ccccc4)[C@H]3CC[C@H]2C(=O)N1C1CCCCC1	none
C=CC1CC2C=CCS[P@@](=O)(O1)O2 (some centres undefined)	none
COc1ccccc1CNc1ncncc1-c1ccc(N(C)C)cc1	none
CC1=CC[C@@H](COc2ccccc2)O[C@@]2(C1)C(=O)N(Cc1ccc(F)cc1)c1cccc(Br)c12	none
CC(=O)OC1CC(OC2C(O)CC(OC3C(O)CC(OC4CCC5(C)C(CCC6C5CC(O)C5(C)C(C7=CC(=O)OC7)CCC65O)C4)OC3C)OC2C)OC(C)C1OC1OC(CO)C(O)C(O)C1O (centres undefined)	Marburg entry 0.28µM, LASV entry inh 0.32µM
COC(=O)C1(C(=O)OC)C[C@@H]2CON=C2[C@@H]1c1ccccc1	none
OCCOCCN1CCN(C(c2ccccc2)c2ccc(Cl)cc2)CC1 (centres undefined)	Marburg entry inconclusive
COc1ccc([C@]23Cc4c(ccc5ccccc45)[C@H](O2)C2=C(CCCC2=O)O3)cc1	none
COc1cccc2c1C(=O)c1c(O)c3c(c(O)c1C2=O)C[C@](O)(C(C)=O)C[C@H]3O[C@@H]1C[C@H](N)[C@H](O)[C@H](C)O1	Marburg entry inconclusive, LASV entry inh 1µM
O=C1NCCN1CCN1CCC(c2cn(-c3ccc(F)cc3)c3ccc(Cl)cc23)CC1	Marburg entry 11µM, LASV entry inh 22µM
O[C@@H]1CN(Cc2cccs2)[C@@H](c2ccccc2)C[C@@H]1n1cc(C2CC2)nn1	none
CCCNC(=O)[C@H]1O[C@@H]1C(=O)N[C@H](C(=O)N1CCC[C@H]1C(=O)OC)[C@@H](C)CC	Marburg entry 2.5µM, LASV entry inh 10µM
CNC(=O)c1cc(Oc2ccc(NC(=O)Nc3ccc(Cl)c(C(F)(F)F)c3)cc2)ccn1	Marburg entry 12.6µM, LASV entry inh 7.94µM
CCN1C(=O)[C@@H]2[C@H]3[C@H](O)[C@H](O)CC(=NO[C@@H]4O[C@H](COC(C)=O)[C@@H](OC(C)=O)[C@H](OC(C)=O)[C@@H]4OC(C)=O)[C@@H]3CC[C@H]2C1=O	none
CO[C@H](C1CCCCC1)[C@H](C)C=CCC(=O)OCCCc1ccccc1	none (no result: LASV entry inh)
CC[C@@]1(O)CC(O)c2c(cc3c(c2O)C(=O)c2c(O)ccc(O)c2C3=O)C1C(=O)OC (some centres undefined)	none
CC[N+](CC)(CC)CCOc1ccc(/C=C\c2ccccc2)cc1	Marburg entry inconclusive, LASV entry inh 20µM
CCOC(=O)C(CCc1ccccc1)NC(C)C(=O)N1CCCC1C(=O)O (centres undefined)	none
O[C@@H]1CN(Cc2cccs2)[C@@H](c2ccccc2)C[C@@H]1n1cc(-c2ccc(F)cc2)nn1	Marburg entry inconclusive
C[C@@]12C(=O)OC(=O)[C@@]1(C)C1CCC2O1	Marburg entry 3.5µM, LASV entry inh 2µM
O=C(NCC1(N2CCCCC2)CCCCC1)c1ccc(-n2cc(NC(=O)c3cccnc3)cn2)cc1	Marburg entry 4µM
CCc1cc2c(nc1CC)CCN(CCC(C)=NOC[C@H]1O[C@H](c3ccccc3)C=C[C@H]1Oc1ccc(OC)cc1)C2	none
Cc1cc(C)c2c(CN(C)Cc3ccccc3)cc(=O)oc2c1	Marburg entry 2.2µM, LASV entry inh inconclusive
CN[C@@H](C)[C@H](O)c1ccccc1	none
CCN(CC)CCOC(=O)C(C)(c1ccccc1)c1ccccc1	Marburg entry 28µM, LASV entry inh inconclusive
C[C@]12CC[C@H](O)CC1=CC[C@@H]1[C@@H]2CC[C@]2(C)C(=O)CC[C@@H]12	none
Cc1cccc([C@H]2[C@@H]3C=CCC[C@@]3(C)C(=O)N2Cc2ccccc2)c1	none
CC(CN(C)C)CN1c2ccccc2Sc2ccccc21 (centres undefined)	Marburg entry 11µM, LASV entry inh inconclusive
O=C1/C(=C\c2ccccc2)C[C@@]2(O)[C@H]3Cc4ccc(O)c5c4[C@@]2(CCN3CC2CC2)[C@@H]1O5	Marburg entry 11µM, LASV entry inh 3.5µM
C=CCN1c2ccccc2[C@]23C[C@@H](C(=O)OC)N(C(=O)Nc4ccccc4F)C2=NC(C(=O)OC)=C(C(=O)OC)[C@H]13	none
C[C@@H](CN(C)C)CN1c2ccccc2Sc2ccccc21	Marburg entry 11µM, LASV entry inh inconclusive
CC(CCN1CCCCc2nc(C)c(C)cc21)=NOC[C@@H](O)[C@H]1O[C@@H]2OC(C)(C)O[C@H]2[C@@H]1O	none (no result: LASV entry inh)
CN1CC[C@@H]2CN3CCc4cccc(c43)[C@H]2C1	Marburg entry inconclusive
COc1ccccc1-c1cncnc1NCc1cccc(C)c1	none
COc1ccc2cc(CNCc3ccccc3C(F)(F)F)c(N3CCCC(CO)C3)nc2c1 (centres undefined)	none
COC(=O)c1ccc(CN2C(=O)[C@@]3(CC(C)=CC[C@@H](C)O3)c3ccccc32)cc1	none
CC(=O)c1ccc2c(c1)N(CCCN1CCC(CCO)CC1)c1ccccc1S2	Marburg entry 11µM
C=C1C2CC[C@@]3(C)C(c4ccoc4)OC(=O)C[C@@]13OC1CC(OC(C)=O)C(C)(C)C(CC(=O)OC)[C@@]12C (some centres undefined)	Marburg entry 13µM, LASV entry inh inconclusive
C[C@H]1CC[C@H]2C(=O)NC[C@H](O)CN2[C@H]1c1ccc(Br)cc1	none
CC1=C(C(=O)Nc2ccc3[nH]ncc3c2)C(c2ccc(F)cc2)NC(=O)N1 (centres undefined)	LASV entry inh inconclusive
CC1(C)N=C(N)N=C(N)N1c1ccc(Cl)cc1	Marburg entry 7.1µM, LASV entry inh 11µM
COCCN1C(=O)NC(c2cccc(F)c2)C(C(C)=O)=C1C (centres undefined)	none
C[C@@H]1C[C@@H]([C@@H](C)CC2CC(=O)NC(=O)C2)C(=O)[C@@H](C)C1	Marburg entry 5.01µM, LASV entry inh 4.47µM
CO[C@H]1[C@H](NC(=O)c2ccsc2)c2ccccc2C12CCN(Cc1cnn(C)c1C)CC2	none
CCCCCCCCCCCCCCCC(=O)O[C@@H]1CC(C)=C(/C=C/C(C)=C/C=C/C(C)=C/C=C/C=C(C)/C=C/C=C(C)/C=C/C2=C(C)C[C@@H](OC(=O)CCCCCCCCCCCCCCC)CC2(C)C)C(C)(C)C1	none
CCCC1CCCCN1 (centres undefined)	none
CN1CCC(CN2c3ccccc3Sc3ccccc32)C1 (centres undefined)	Marburg entry 10µM, LASV entry inh 16µM
CC(C)[C@@H](CO[Si](C)(C)C(C)(C)C)N1CC=CS1(=O)=O	none
CCCCCCCCN[C@@H](C)[C@H](O)c1ccc(SC(C)C)cc1	Marburg entry 11µM
Clc1ccc2c(c1)N=C(N1CCNCC1)c1ccccc1N2	Marburg entry 10µM, LASV entry inh inconclusive
COC(=O)Nc1nc2ccc(Oc3cccc(NC(=O)Nc4cc(C(F)(F)F)ccc4F)c3)cc2[nH]1	Marburg entry inconclusive

Bioassay records as filed in PubChem.
